This note sets out measurements from PubChem BioAssay AID743445 (Broad Institute, 2014).

The campaign covered roughly 310,000 compounds. About 1,700 (0.55%) were called active. Cut-off read from the data, not from the text of the source: active = inhibition above about 50%; inactive = the rest. The entries come from a sample that favours actives as a whole.

The test deals with Histone-lysine N-methyltransferase NSD2 (Homo sapiens) (UniProt O96028). Nature of the test: NSD2 histone methyltransferase inhibitors, primary screen, biochemical, AlphaScreen, single concentration, set 2 (AID 743445). The note with it: NSD2 peptide methylation, 120 min, at 12.5 µM, active compounds read high.
Histone-lysine N-methyltransferase NSD2 (Homo sapiens), sequence (O96028 whole entry, looked up): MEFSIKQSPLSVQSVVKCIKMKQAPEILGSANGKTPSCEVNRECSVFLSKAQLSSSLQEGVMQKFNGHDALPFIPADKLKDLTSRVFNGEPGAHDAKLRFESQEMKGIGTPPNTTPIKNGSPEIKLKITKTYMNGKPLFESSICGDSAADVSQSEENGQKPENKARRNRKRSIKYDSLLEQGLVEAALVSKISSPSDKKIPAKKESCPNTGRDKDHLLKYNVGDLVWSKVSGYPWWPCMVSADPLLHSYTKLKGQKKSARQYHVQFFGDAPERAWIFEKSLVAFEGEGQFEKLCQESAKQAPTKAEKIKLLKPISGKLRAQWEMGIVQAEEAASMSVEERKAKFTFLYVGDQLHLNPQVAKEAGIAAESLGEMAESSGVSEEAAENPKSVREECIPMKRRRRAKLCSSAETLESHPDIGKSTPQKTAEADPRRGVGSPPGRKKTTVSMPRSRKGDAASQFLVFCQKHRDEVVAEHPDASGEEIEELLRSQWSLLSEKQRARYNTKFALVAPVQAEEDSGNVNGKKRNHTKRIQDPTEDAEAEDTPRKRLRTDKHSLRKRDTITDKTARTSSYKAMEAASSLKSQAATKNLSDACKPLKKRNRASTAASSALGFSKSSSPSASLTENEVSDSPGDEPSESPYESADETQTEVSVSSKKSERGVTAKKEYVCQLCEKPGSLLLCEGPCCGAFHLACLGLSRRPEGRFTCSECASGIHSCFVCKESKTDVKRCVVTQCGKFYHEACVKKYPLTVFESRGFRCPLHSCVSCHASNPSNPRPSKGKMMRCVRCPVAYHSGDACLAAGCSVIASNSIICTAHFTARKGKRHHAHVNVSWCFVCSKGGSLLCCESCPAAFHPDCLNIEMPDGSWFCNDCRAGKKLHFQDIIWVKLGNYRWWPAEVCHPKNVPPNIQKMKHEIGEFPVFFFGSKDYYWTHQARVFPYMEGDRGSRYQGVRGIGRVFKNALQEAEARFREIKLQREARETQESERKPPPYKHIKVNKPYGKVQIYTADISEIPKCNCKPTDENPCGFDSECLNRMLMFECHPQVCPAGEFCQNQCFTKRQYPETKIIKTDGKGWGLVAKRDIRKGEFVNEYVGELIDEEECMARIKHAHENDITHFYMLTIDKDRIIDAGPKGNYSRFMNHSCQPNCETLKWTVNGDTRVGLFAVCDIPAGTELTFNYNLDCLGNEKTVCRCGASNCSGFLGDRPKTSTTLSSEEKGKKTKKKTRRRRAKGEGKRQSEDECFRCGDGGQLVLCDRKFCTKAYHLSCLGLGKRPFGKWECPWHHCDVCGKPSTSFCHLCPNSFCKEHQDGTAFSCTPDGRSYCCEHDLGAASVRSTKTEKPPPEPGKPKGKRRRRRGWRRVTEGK
With `COc1cccc2cc(/C(C)=N/NC(=O)c3ccco3)oc12`, the inhibition is -1.2% (inactive).

As to `Cc1cccc(OCC(=O)Nc2ccccc2F)c1`, the inhibition is 12.4% (inactive).

For `Cc1c(CC(=O)N2CCN(C(=O)C3COc4ccccc4O3)CC2)c(=O)oc2c(O)c(O)ccc12` (stereo unspecified), the inhibition is 125% (active).

As to `OC(c1ccccc1)c1nc(/C=C/c2ccc(C(F)(F)F)cc2)cs1` (stereo unspecified), the inhibition was -1.07% (inactive).

With `COc1cccc(CNC(=O)C2CCCN(c3nc4ccccc4o3)C2)c1OC` (stereo unspecified), the inhibition is 0.947% (inactive).

For `Oc1c(C=Nc2cccc3nsnc23)ccc2ccccc12`, the inhibition was 109% (active).

For `CN1CCN(c2ccc(S(=O)(=O)N3CCCCC3)cc2NC(=O)Cc2ccccc2F)CC1`, the inhibition was 1.27% (inactive).

As to `C(=N/Nc1cc(N2CCOCC2)nc(N2CCOCC2)n1)/c1ccccc1`, the inhibition is 50.1% (active).

Take `CCOC(=O)c1ccccc1OC(=O)Oc1ccccc1C(=O)OCC`: the inhibition was -0.93% (inactive).

Turning to `O=C(CSc1nc2ccccc2s1)N=Nc1c(O)[nH]c2ccccc12`, the inhibition was 2.59% (inactive).

In the case of `O=C(CN1CCC(O)(c2ccccc2)CC1)Nc1ccc2c(c1)OCCO2`, the inhibition is -3.29% (inactive).

Take `O=C(Nc1ccccc1[N+](=O)[O-])C1C(c2ccccc2)=C1c1ccccc1`: the inhibition was -5.32% (inactive).

In the case of `Clc1ccc(-n2c(SC/C=C/c3ccccc3)nnc2-c2ccco2)cc1`, the inhibition was 1.46% (inactive).

Take `COC(=O)c1cc(S(=O)(=O)N2CCN(c3ccccc3C)CC2)cn1C`: the inhibition was 7.47% (inactive).

`CCOc1ccc(C(c2c(C)[nH][nH]c2=O)c2c(C)[nH][nH]c2=O)cc1OCC`: the inhibition is 10.6% (inactive).

Take `Cc1ccc(-n2c(SCC(=O)Nc3ccc(S(=O)(=O)Nc4nccs4)cc3)nnc2-c2ccccn2)cc1`: the inhibition is 10.5% (inactive).

`C=CCNCCCCOc1ccccc1`: the inhibition was 73.8% (active).

Consider `CC(C)(C)c1ccc(CSc2nnc(-c3cccs3)o2)cc1`, for which the inhibition was -3.66% (inactive).

Turning to `CC(=O)c1cc(-c2ccccc2)n(CC(=O)NC2CCCCC2)c1C`, the inhibition is 71.5% (active).

Consider `COc1ccc(C(C)NC(=O)C23CC4CC(CC(C4)C2)C3)cc1` (stereo unspecified), for which the inhibition is 0.365% (inactive).

As for `COCCNC(=O)Nc1ccc2nc(-c3ccco3)c(-c3ccco3)nc2c1`, the inhibition was 104% (active).

As to `O=C(NNC(=O)c1ccc(Cl)nc1)c1ccc(Br)cc1`, the inhibition was 98.9% (active).

As to `CSc1nccc(-c2ccc(S(=O)(=O)Nc3ccc(C(O)(C(F)(F)F)C(F)(F)F)cc3)s2)n1`, the inhibition was 3.98% (inactive).

As to `Nn1c(SCC(=O)Nc2cccc3ccccc23)nnc1-c1cc(-c2ccc(F)cc2)n[nH]1`, the inhibition was 8.09% (inactive).

`CCOC(=O)CCCNC(=O)COC(=O)/C=C/c1ccc2c(c1)OCO2`: the inhibition is -2.71% (inactive).

Consider `O=C(CN1CCOCC1)N/N=C/c1ccc(-c2ccc(Br)cc2)o1`, for which the inhibition is 4.03% (inactive).

As to `O=C(CSc1nnnn1-c1ccccc1)NCc1ccco1`, the inhibition is -2.53% (inactive).

Take `O=C(NC1CCCCCC1)C1CCN(C(=O)c2ccc(Cl)cc2)CC1`: the inhibition is -0.793% (inactive).

On to `CCn1c2ccccc2c2cc(NC(=O)CSc3nnc(-c4ccccc4)n3-c3ccc(C)cc3)ccc21`, for which the inhibition was 0.529% (inactive).

Consider `Cc1ccc(NC(=O)C(C)Sc2nc(C)cs2)cc1` (stereo unspecified), for which the inhibition is -1.63% (inactive).

Turning to `O=C(NCc1ccco1)C1(c2ccc(Cl)cc2)CCCC1`, the inhibition is 3.15% (inactive).

On to `O=[N+]([O-])c1ccccc1NCc1ccc(Cl)cc1`, for which the inhibition was 7.1% (inactive).

Turning to `CC(=O)N(C1=C(Cl)C(=O)c2ccccc2C1=O)c1ccc(C(=O)O)cc1`, the inhibition is 142% (active).

`C/C(=N\O)C1(C)N(O)C(C)(C)C(c2ccc(Br)cc2)=[N+]1[O-]` (stereo unspecified): the inhibition is -1.39% (inactive).

Take `COc1ccc(N2CCN(CCNS(=O)(=O)c3ccc(C(C)(C)C)cc3)CC2)cc1`: the inhibition is 9.53% (inactive).

Regarding `COc1ccc(OC)c(-c2csc(-c3cccs3)n2)c1`, the inhibition is 126% (active).

In the case of `CCOc1ccccc1Nc1nnc(SCc2ccc(C(=O)OC)o2)s1`, the inhibition is 103% (active).

Consider `OC(c1ccccc1)c1nc(-c2cnc3ccccc3c2)cs1` (stereo unspecified), for which the inhibition was 2.58% (inactive).

Turning to `O=C(Nc1cc(F)cc(F)c1)OC1CCC12CCC(c1ccccc1)CC2` (stereo unspecified), the inhibition was -4.2% (inactive).

`CC(C)CSc1nnc(-c2cccnc2)n1Cc1ccccc1`: the inhibition is -2.26% (inactive).

As to `O=C(CCCCCN1C(=O)C2C3C=CC(C3)C2C1=O)Nc1ccccc1` (stereo unspecified), the inhibition was -10.2% (inactive).

Regarding `Cc1ccc(Cn2cc(COC(=O)N(C)Cc3ccccc3)nn2)cc1`, the inhibition was -1.9% (inactive).

`COc1cccc(-c2cc(CNC(=O)[C@@H](Cc3ccccc3)NC(=O)[C@H]3O[C@@H](n4cnc(C(N)=O)n4)[C@H](O)[C@@H]3O)no2)c1`: the inhibition was -0.483% (inactive).

For `CCc1nc2c(OCCOc3ccccc3)cccn2c1N(C)C(=O)c1ccc(OC)cc1`, the inhibition is -0.87% (inactive).

In the case of `O=C(CN1CCCc2ccccc21)NCc1ccc(F)cc1`, the inhibition was 0.199% (inactive).

`CCOc1ccc(N(CC(=O)Nc2c(C)n(C)n(-c3ccccc3)c2=O)S(=O)(=O)c2ccc(Cl)s2)cc1`: the inhibition is 0.729% (inactive).

On to `COc1ccc(OC)c(NC(=O)CCN2CCC(C)CC2)c1`, for which the inhibition is 0.958% (inactive).

In the case of `COC(=O)c1ccc(CSc2nnc(N)s2)o1`, the inhibition was -2.67% (inactive).

As to `Cc1cc(=O)[nH]c(N/N=C/c2c(C)nn(-c3ccccc3Cl)c2Cl)n1`, the inhibition was 69.3% (active).

For the molecule `Cc1cccc(NC(=O)CSCC(=O)Nc2nnc(C3CC3)s2)c1`, the inhibition was 1.4% (inactive).

In the case of `Cn1ncc2c(NNC(=O)Cc3cccc4ccccc34)ncnc21`, the inhibition was -5.08% (inactive).

On to `O=C(Nc1ccc(Cl)cc1)C1Cc2c(-c3ccc4c(c3)OCO4)ccnc2O1` (stereo unspecified), for which the inhibition was -1.29% (inactive).

On to `CCOc1ccc(C(CC(=O)O)NC(=O)C23CC4CC(CC(C4)C2)C3)cc1OC` (stereo unspecified), for which the inhibition is 73.2% (active).

Take `COCCn1c(C)cc(C(=O)CSc2nc3ccccc3c(=O)n2C(C)COC)c1C` (stereo unspecified): the inhibition was 1.34% (inactive).

Consider `O=C(NC1CCCCC1)c1ccc(-c2ccc(Cl)cc2)o1`, for which the inhibition was -1.75% (inactive).

As for `COc1ccc(-n2c(SCC(=O)Nc3ccc4cn[nH]c4c3)nnc2-c2cccnc2)cc1`, the inhibition was 10.9% (inactive).

For `Cc1cccc(OCC(=O)NCCCNC(=O)c2ccccn2)c1`, the inhibition was 1.46% (inactive).

Take `O=C(CN1C(=O)c2ccc([N+](=O)[O-])cc2C1=O)Nc1nnc(C2CC2)s1`: the inhibition was 57.6% (active).

For `CC(=O)Nc1ccc(S(=O)(=O)N2CCSCC2)cc1`, the inhibition is -0.875% (inactive).

Take `CN(C(=O)CN1C(=O)S/C(=C\c2ccccc2F)C1=O)C1CCS(=O)(=O)C1` (stereo unspecified): the inhibition is 71.1% (active).

On to `O=c1[nH]c(CN2CCOCC2)nc2scc(-c3ccccc3)c12`, for which the inhibition was -2.17% (inactive).

As for `CCC1(C)N(O)C(C)(C)C(c2ccc(OC)cc2)=[N+]1[O-]` (stereo unspecified), the inhibition is -2.21% (inactive).

Regarding `Cc1ccc(-n2c(COc3ccccc3)nnc2SCC(=O)Nc2ccc3c(c2)OCCO3)cc1`, the inhibition was 5.45% (inactive).

Turning to `Cc1ccc(S(=O)(=O)N[C@H](CO)C(C)C)cc1`, the inhibition was -1.39% (inactive).

As to `O=C(CSc1nc2ccccc2n1Cc1ccccc1Cl)N/N=C\c1c[nH]c2ccccc12`, the inhibition was 3% (inactive).

For `CC(C)(C)CC(=O)Nc1nnc(SCC(=O)NCc2cccs2)s1`, the inhibition is 63.2% (active).

For `CCN(CC)CCCC(C)n1c2nc(=O)[nH]c(=O)c-2nc2cc(Cl)ccc21` (stereo unspecified), the inhibition was 187% (active).

For `COc1ccc(CCc2nc(-c3cccs3)no2)cc1`, the inhibition was -6.21% (inactive).

On to `COc1ccc(CSc2nnc(-c3cccc(C)c3)n2C)cc1`, for which the inhibition was 0.584% (inactive).

As to `CCOc1ccc2nc(NC(=O)C3CC3)sc2c1`, the inhibition was -0.715% (inactive).

Consider `Cc1nc2ccc(C(=O)N3CCN(C(=O)C(C)(C)C)CC3)cc2n1C1CCCC1`, for which the inhibition is -2.3% (inactive).

On to `Cc1ccc(CC2(C)C(=O)Nc3ccc(OC(F)(F)F)cc32)cc1` (stereo unspecified), for which the inhibition was -1.93% (inactive).

Take `CC1(C)Cc2c(sc3nnn(Cc4ccc(Cl)cc4Cl)c(=O)c23)CO1`: the inhibition is 8.41% (inactive).

As for `Cc1ccc(-n2c(SCC(=O)Nc3cccc4ccccc34)nnc2-c2ccco2)cc1`, the inhibition is -0.2% (inactive).

Regarding `CC(=O)c1c(C)[nH]c(C(=O)NCCCN2CCCC2)c1C`, the inhibition is 7.16% (inactive).

On to `Nc1[nH][nH]c(=O)c1N=Nc1ccc2c(c1)OCO2`, for which the inhibition was 4.47% (inactive).

In the case of `CCOC(=O)N1CCN(CCC(=O)Nc2ccccc2)CC1`, the inhibition was -3.41% (inactive).

Consider `O=C(Cc1cccs1)Nc1nnc(SCc2ccc(F)cc2)s1`, for which the inhibition was 0.676% (inactive).

Consider `CC1CCN(c2ccc(C(=O)O)cc2NS(=O)(=O)c2ccc(Br)s2)CC1`, for which the inhibition was 1.4% (inactive).

As to `C=CCn1c2c(c3ccccc31)CCC2`, the inhibition is 1.47% (inactive).

As for `Cc1c(NC(=O)Nc2ccccc2)cccc1[N+](=O)[O-]`, the inhibition is -2.18% (inactive).

For the molecule `CC(=O)N1CCc2cc(S(=O)(=O)NCCC(=O)N3CCCC3)ccc21`, the inhibition was -3.38% (inactive).

On to `Fc1ccc2nc(COCc3nc4ccc(F)cc4[nH]3)[nH]c2c1`, for which the inhibition was -1.4% (inactive).

Consider `Cc1[nH]n(-c2ccccc2)c(=O)c1N=Nc1ccccc1C(=O)N1CCCCC1`, for which the inhibition is 56.8% (active).

For the molecule `O=C(NNS(=O)(=O)Cc1ccccc1)c1ccc([N+](=O)[O-])cc1`, the inhibition is -3.19% (inactive).

Consider `CCC(NC(=O)C1C2C=CC3(CN(Cc4ccccc4)C(=O)C13)O2)c1ccccc1` (stereo unspecified), for which the inhibition is -0.276% (inactive).

Turning to `O=C(CSc1nc2ccccc2nc1N1CCCCC1)N1CCN(S(=O)(=O)c2cccc([N+](=O)[O-])c2)CC1`, the inhibition is -12% (inactive).

As for `Nn1c(SCC(=O)N2c3ccccc3Sc3ccccc32)nnc1-c1n[nH]c2c1CCC2`, the inhibition was 14.3% (inactive).

For the molecule `O=C(NS(=O)(=O)c1cccs1)[C@H]1O[C@@H](n2ccc(=O)[nH]c2=O)[C@H](O)[C@@H]1O`, the inhibition is 0.413% (inactive).

On to `COCC(C)n1c(SCc2ccc(C(=O)OC)o2)nc2ccccc2c1=O` (stereo unspecified), for which the inhibition is -0.047% (inactive).

Consider `Cc1ccc(-n2c(SCC(=O)Nc3ccc(S(=O)(=O)Nc4nccs4)cc3)nnc2-c2ccncc2)cc1`, for which the inhibition is 6.51% (inactive).
